Bioassay records deposited in PubChem by National Center for Advancing Translational Sciences (NCATS).
ALDH1A1 inh: qHTS Assay for Inhibitors of Aldehyde Dehydrogenase 1 (ALDH1A1). AID 1030, 2008. Potency, µM (highest dose often 75.3 µM), actives largely listed as inhibitors. Purified ALDH1A1, NADH fluorescence, propionaldehyde substrate. 220,000 tested, 7.3% active
PNC assembly inh: High Content Assay for Compounds that inhibit the Assembly of the Perinucleolar Compartment; PC3M PTB-GFP, PNC prevalence imaging, 16 h; active compounds read low; activity change (PNC), negative = inhibition, % at 10 µM; 140,000 tested, 3.1% active; AID 2417, 2010;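 active means readout at or below -70, meaning at least 70% loss of cells showing the perinucleolar compartment, a nuclear body marking cancer cells; inconclusive means readout between -30 and a set limit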
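PC3M cells stably expressing PTB-GFP, 750–1000 cells/well, treated 16 h at 37 °C with compound (23 nl of library stock), in duplicate. After paraformaldehyde fixation and Hoechst stain, imaged at 20x; PNC prevalence scored by image analysis.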
HPGD block: qHTS Assay for Inhibitors of HPGD (15-Hydroxyprostaglandin Dehydrogenase). purified HPGD, NADH fluorescence kinetic, PGE2 substrate. AID 894, 2007. 150,000 tested, 4.3% active. Potency, µM, usual class: inhibitors. 15-hydroxyprostaglandin dehydrogenase [NAD(+)] (Homo sapiens), P15428
Target sequence (P15428 whole entry, looked up): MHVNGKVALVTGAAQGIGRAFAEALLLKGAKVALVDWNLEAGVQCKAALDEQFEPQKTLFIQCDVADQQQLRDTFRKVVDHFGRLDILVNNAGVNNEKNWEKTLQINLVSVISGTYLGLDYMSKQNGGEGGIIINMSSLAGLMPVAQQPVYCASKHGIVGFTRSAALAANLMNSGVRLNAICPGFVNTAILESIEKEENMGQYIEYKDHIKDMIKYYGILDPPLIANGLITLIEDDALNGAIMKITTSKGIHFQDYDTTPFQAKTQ
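20 nM HPGD preincubated 15 min at room temperature with compound in 50 mM Tris-HCl pH 8, 0.01% Tween 20. Started with 1 mM NAD+ and 30 uM prostaglandin E2; NADH fluorescence (360/450 nm) read 5 times over 30-s intervals, last minus first.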
Each line names hits and unclear results; the compound was inactive in the other large screens; ! = repeats disagree. Rows were chosen to be rich in hits. Some 11% of all compounds tested hit in one or more screens of this group. Unless noted, the call rests on the fitted dose curve; in most records, active means well fitted inhibition curve with a large enough effect (not every such curve was filed as active); inconclusive means small, poorly fitted or top-dose-only effect, or another doubt; inactive means no such curve, though single readings can be large or run the other way.

CC(CCc1ccccc1)NC(=O)CN1CCSc2ccccc21 (stereo unspecified)	ALDH1A1 inh 12.6µM (no result: PNC assembly inh, HPGD block)
CSc1nc2ccccc2cc1/C=C(\C#N)c1cccc(Cl)c1	HPGD block inconclusive
CCOc1cc(CNn2cnnc2SCC(=O)NC(C)(C)C)ccc1OCC(=O)NC(C)(C)C	none (no result: PNC assembly inh, HPGD block)
NC(=O)C1CCN(C2CC(=O)N(c3cccc(F)c3)C2=O)CC1 (stereo unspecified)	ALDH1A1 inh 22µM
O=C(Cn1c(C(F)(F)F)nc2ccccc21)OCC(=O)c1c[nH]c2ccccc12	none (no result: HPGD block)
O=C(CSc1nncs1)Nc1ccc(S(=O)(=O)N2CCCC2)cc1	none (no result: PNC assembly inh, HPGD block)
Cc1ccc2[nH]c(=O)c(CN(Cc3cccs3)Cc3nnnn3Cc3ccccc3)cc2c1	ALDH1A1 inh 14.1µM, HPGD block inconclusive
CCOC(=O)c1ccc2c(c1)n(CC)c(C)[n+]2CC	none (no result: PNC assembly inh, HPGD block)
COc1cc(/C=C(/C#N)c2nc3ccccc3c(=O)[nH]2)ccc1O	HPGD block 14µM
CN(C1CCCCC1)S(=O)(=O)c1ccc2c(c1)c(=O)c(C(=O)NCCN1CCCC1)cn2C	ALDH1A1 inh 7.9µM, PNC assembly inh inconclusive
O=c1c2ccccc2nc(SCc2nc3ccccc3s2)n1CCCO	ALDH1A1 inh inconclusive, PNC assembly inh inconclusive
Cc1nn(C)c(C)c1/C=C1/SC(=S)NC1=O	ALDH1A1 inh inconclusive
Cc1occc1-c1nnc(SCC(=O)N2CCOCC2)n1CCc1ccccc1	none
CNc1cc(N2CCCCCC2)ccc1[N+](=O)[O-]	ALDH1A1 inh 10µM, HPGD block inconclusive
CCOC(=O)CCN1C(=O)[C@H]2[C@@H]3[C@H](O)C=CC(=O)[C@H]3CC[C@H]2C1=O	none (no result: PNC assembly inh, HPGD block)
COc1ccc(OCC(=O)c2c(O)c3ccccc3oc2=O)cc1	ALDH1A1 inh inconclusive, HPGD block 22µM
CCc1cc2c(nc1CC)CCN(CC/C(C)=N/OC[C@@H](C)[C@H](OCc1ccccc1)C(C)C)C2	none (no result: PNC assembly inh, HPGD block)
Cc1ccc(N(CC(=O)N=Nc2c(O)[nH]c3ccccc23)S(C)(=O)=O)c(C)c1	none (no result: PNC assembly inh, HPGD block)
CC(C)(C)c1cc(Br)c(O)c(CN(Cc2cc(C(C)(C)C)cc(Br)c2O)C2CCCCC2)c1	none (no result: PNC assembly inh)
O=C(NNC(=S)Nc1ccc(Br)cc1)c1ccc(N2CCOCC2)c([N+](=O)[O-])c1	ALDH1A1 inh 0.89µM, HPGD block 35µM
COc1ccc(-n2c(=S)[nH]c3cc(C(=O)NCCCN4CCCC4=O)ccc3c2=O)cc1	ALDH1A1 inh 18µM
Cc1ccccc1N1C(=O)CC(N2CCC(C(N)=O)CC2)C1=O (stereo unspecified)	ALDH1A1 inh inconclusive, PNC assembly inh inconclusive
Cc1cccc(-n2c(SCc3ccc(C#N)cc3)nnc2-c2c[nH]c3ccccc23)c1	none
CC(=O)N1CCc2cc(S(=O)(=O)CCC(=O)NCc3ccco3)ccc21	none (no result: PNC assembly inh, HPGD block)
CC(=O)Nc1ccc(N2CCOCC2)c(Cl)c1	none (no result: PNC assembly inh, HPGD block)
CN(N=O)C(=O)N[C@H]1C(O)C(O)C(CO)O[C@@H]1O (stereo partly specified)	none (no result: PNC assembly inh)
N#C/C(=N\Nc1cccc(F)c1)C(=N)N1CCCCCC1	none (no result: PNC assembly inh, HPGD block)
O=C(NCc1cccc(Cl)c1)c1ccc2c(c1)OCO2	PNC assembly inh inconclusive
Cc1cccc(CCNC(=O)C2CCCN(S(=O)(=O)c3cccc4nsnc34)C2)c1 (stereo unspecified)	PNC assembly inh -95
CCC1=C2CC[C@H]3C(=O)N(CC)C(=O)[C@H]3[C@H]2[C@@]2(C)C(=NCCc3c[nH]c4ccccc34)OC(=O)N2C1=O	none (no result: PNC assembly inh)
Cc1ccc(NC(=O)CSc2nnc(Cn3cnc4ccccc43)o2)cc1	none
COC(=O)c1ccc2c(=O)n(Cc3ccco3)c(SCC(=O)Nc3cc(C)on3)nc2c1	none (no result: PNC assembly inh, HPGD block)
COC(=O)C(C(=O)OC)C1c2ccccc2C=C(C)N1C(=O)OC (stereo unspecified)	none (no result: PNC assembly inh)
O=C(CC1NCCN(Cc2ccccc2)C1=O)Nc1ccccc1 (stereo unspecified)	none (no result: PNC assembly inh, HPGD block)
Cc1ccc(NCCC(=O)c2ccc(Cl)c(Cl)c2)cc1	ALDH1A1 inh 0.79µM
CSc1nsc(/C=C/Nc2ccc(O)cc2C)c1C#N	ALDH1A1 inh 25µM (no result: PNC assembly inh, HPGD block)
CCC[N+](CC#Cc1ccccc1)(CCC)CC(=O)c1ccc(Cl)cc1	none
N#CCCn1cc(C=O)c(-c2cccs2)n1	none (no result: PNC assembly inh, HPGD block)
COc1ccc(CNC(=O)C(c2ccco2)N(Cc2ccccc2)C(=O)Cc2cccs2)cc1 (stereo unspecified)	ALDH1A1 inh 13µM
Cc1ccc2nc(SC(C)C(=O)N3CC(C)OC(C)C3)[nH]c2c1 (stereo unspecified)	none (no result: PNC assembly inh, HPGD block)
COC(=O)C1=NNC2(c3ccc(C)cc3)C(=O)N(c3ccc(C)cc3)C(=O)C12 (stereo unspecified)	none (no result: PNC assembly inh, HPGD block)
CC(=O)Nc1ccccc1OCC(=O)NCCC1=CCCCC1	none (no result: PNC assembly inh, HPGD block)
Nn1c(SCC(=O)NC(=O)Nc2ccc3c(c2)OCCO3)nnc1C1CC1	none (no result: PNC assembly inh, HPGD block)
O=C(COC(=O)c1ccc(F)cc1F)NC1CC1	none (no result: PNC assembly inh, HPGD block)
CCC(C(=O)OC)n1cnc2c(nnn2-c2ccc(OC)cc2)c1=O (stereo unspecified)	none
CCN1C(=O)CCC(C(=O)O)C1c1ccc(OC)cc1 (stereo unspecified)	none (no result: PNC assembly inh, HPGD block)
Cc1cc(C(=O)NC(C)Cc2ccccc2)cc(C)c1[N+](=O)[O-] (stereo unspecified)	none (no result: PNC assembly inh, HPGD block)
Cc1ccc(-n2nnnc2SCC(=O)c2cc(C)n(CC3CCCO3)c2C)cc1 (stereo unspecified)	none
N#CSCC(=O)c1cccc2ccccc12	ALDH1A1 inh 1.6µM, HPGD block inconclusive
CCOc1ccc(NC(=O)CN2CCN(CC(=O)Nc3cccc(F)c3)CC2)cc1	ALDH1A1 inh 18µM
Nc1ccc(-c2nc3nc(N)nc(N)c3nc2-c2ccc(N)cc2)cc1	none (no result: PNC assembly inh, HPGD block)
COc1ccc(CC(=O)c2ccc(O)cc2O)cc1	ALDH1A1 inh inconclusive, HPGD block 25µM (no result: PNC assembly inh)
COc1cc(C)cc2c(-c3c(O)cc(O)c4c3C[C@H](C)N[C@@H]4C)cc(-c3cc(-c4c(O)cc(O)c5c4C[C@H](C)N[C@@H]5C)c4cc(C)cc(OC)c4c3O)c(O)c12	ALDH1A1 inh inconclusive (no result: PNC assembly inh)
COc1cc2ccccc2cc1-c1nnc(COc2ccccc2)o1	HPGD block inconclusive
Cc1cc(C)n2nc(CCCO)nc2n1	none (no result: PNC assembly inh, HPGD block)
O=C(/C=C/c1ccc(O)c(O)c1)OC1C[C@](O)(C(=O)O)C[C@@H](O)[C@H]1O (stereo partly specified)	ALDH1A1 inh 24µM! (no result: PNC assembly inh)
OC(COc1ccc(CN2CCCCO2)cc1)CN1CCCCC1 (stereo unspecified)	none (no result: PNC assembly inh, HPGD block)
CCCOC(=O)c1ccc(NC(=O)CCOc2ccccc2)cc1	ALDH1A1 inh 14µM
CCOc1ccc(-c2nc(CCl)cs2)cc1	none (no result: PNC assembly inh, HPGD block)
Cc1cccc(-n2c(C)n[nH]c2=S)c1	none
Cc1ccccc1-c1nc(N(C)C)c2ccccc2n1	none (no result: PNC assembly inh, HPGD block)
